FMDV antiviral = antivirals against foot and mouth disease virus. FMDV antiviral cell-based qHTS. Potency, µM (top dose mostly 57.9 µM), for inactives: at the highest dose activity change, negative = inhibition, hits mostly inhibitors. 410,000 compounds, 1.2% hits; calls by dose curve; tested in HEK293T cells; also: read-out not given here; potency is read from the fitted curve at half-maximal effect; nearly all actives have a fitted effect of over 45% in size
HCV inhibitor = HCV inhibition | Huh7.5.1 HCVcc-Cre infection, luciferase reporter, 44 h | Potency, µM (highest dose often 41.8 µM), for the others: at the highest dose activity change, negative = inhibition, actives largely listed as inhibitors | 340,000 compounds, 3.4% hits | AID 651820; active = well fitted inhibition curve with a large enough effect; inconclusive = small, poorly fitted or top-dose-only effect, or another doubt; inactive = no such curve, though single readings can be large or run the other way; also: potency is read from the fitted curve at half-maximal effect
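After 44 h co-culture of compound, cells and HCVcc-Cre (~0.5 moi), substrate is added for 15 min at room temperature and luciferase measured over 15 sec. Cells were seeded at 1,000/well and pre-cultured 4 h.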
HCMV inh = blocks human cytomegalovirus replication. HFF cells, HCMV-luciferase reporter, 72 h; stronger effect = lower value. activity change, negative = inhibition, % at 57.5 µM. 410,000 compounds, 4.5% hits. AID 1259415; in the data active = activity change below about -60%; inconclusive = no clear call, values can overlap the other calls; inactive = above about -39%
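Two compound doses tested in HFFs infected with HCMV-luciferase, MOI 1 PFU/cell, 72 h at 37C. Lysate luminescence read with OneGlo; data normalized against buffer-only and 10uM Salinomycin inhibitor controls.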
MARV entry inh = blocks Marburg virus binding to or entry into cells | Marburg virus pseudotyped entry inhibition, cell reporter | Potency, µM (top dose mostly 37.8 µM), for the others: at the highest dose activity change, negative = inhibition, actives largely listed as inhibitors | 300,000 compounds, 1.8% hits; calls by dose curve; tested in HEK293 cells; also: potency is read from the fitted curve at half-maximal effect
LASV entry inh = blocks Lassa virus binding to or entry into cells; Lassa virus pseudotype entry inhibition, cell reporter; Potency, µM (top dose mostly 37.9 µM), without a hit: top-dose activity change, negative = inhibition, actives largely listed as inhibitors; 300,000 compounds, 1.2% hits; calls by dose curve; tested in HEK293 cells; also: potency is read from the fitted curve at half-maximal effect; nearly all actives have a fitted effect of over 50% in size
The depositor's hits bear a star; ! = not active in a repeat; [ ] = another dose, or the depositor's remark. A selection: hits, their analogues and other compounds. The true share with any hit is near 7.9%. % is scaled to controls: 0 for no effect and ±100 for the full control effect.

What do the screens show for `COc1ccc(-c2onc(C)c2C)cc1S(=O)(=O)NCC(C)c1ccccc1` (stereo not drawn)?
FMDV antiviral: -1.9%; HCMV inh: -25.9; LASV entry inh: -14.2%[46.1 µM]

What do the screens show for `Clc1ccc(-c2ccc(C=Nc3ccc(N4CCOCC4)cc3)o2)cc1`?
FMDV antiviral: -7.0%; HCV inhibitor: 16.5%; HCMV inh: -61.8*; MARV entry inh: -17.2%; LASV entry inh: -5.2%

What do the screens show for `CC(=O)Oc1cccc(N2C(=O)c3cccc4c([N+](=O)[O-])ccc(c34)C2=O)c1`?
FMDV antiviral: -10.8%; HCV inhibitor: inconclusive; HCMV inh: -93.7*

How did COc1ccc2nc(C)cc(SCC(=O)N/N=C/c3cccc4ccccc34)c2c1 do in these assays?
FMDV antiviral: -19.6%; HCV inhibitor: 10µM*; HCMV inh: -68.2*; MARV entry inh: inconclusive; LASV entry inh: 13µM*

How did O=C(CCSc1nc(-c2ccco2)cc(C(F)(F)F)n1)NCC1CCCO1 (stereo not drawn) do in these assays?
FMDV antiviral: 0.0%; HCV inhibitor: 10µM*; HCMV inh: -34.2; MARV entry inh: -11.0%; LASV entry inh: -6.6%

How did COc1ccc(CCNc2ncnc3c2c(-c2ccccc2)cn3-c2cccc(Cl)c2)cc1OC do in these assays?
FMDV antiviral: 25.1µM*; HCMV inh: 25.1; LASV entry inh: inconclusive

How did Cc1ccc2cc(/C=N/NC(=O)[C@H]3C[C@@H]3c3ccccc3)c(Cl)nc2c1 do in these assays?
FMDV antiviral: -18.6%; HCV inhibitor: 11.9%; HCMV inh: 14.0; MARV entry inh: 4.0%; LASV entry inh: 0.0651µM*

How did COC(=O)[C@]1(C#N)[C@H](C)C(=O)N(Cc2ccccc2)[C@@H]1/C=C/c1ccccc1 do in these assays?
HCMV inh: -9.6

Results for O=C1CC[C@@H](C(=O)O)N1 ?
FMDV antiviral: -18.3%; HCV inhibitor: 10.9%; HCMV inh: 10.5

What do the screens show for `COc1ccc(-c2nccc3[nH]nc(-c4ccccc4)c23)cc1`?
HCMV inh: -18.5

How did CCc1cccc(N(C)C(N)=Nc2cccc3ccccc23)c1 do in these assays?
FMDV antiviral: -16.4%; HCV inhibitor: -2.5%; HCMV inh: 2.9; MARV entry inh: 11.2µM*; LASV entry inh: 13µM*

Results for O=C(CSc1cn(CCNC(=O)c2cccc(C(F)(F)F)c2)c2ccccc12)Nc1ccc2c(c1)OCCO2 ?
FMDV antiviral: 25.1µM*; HCMV inh: -82.8*; MARV entry inh: inconclusive; LASV entry inh: inconclusive

What do the screens show for `CCn1nc(C(=O)Nc2nc3ccc(C)cc3s2)c2ccccc2c1=O`?
HCV inhibitor: 31.6µM*; HCMV inh: -23.7; MARV entry inh: -4.7%; LASV entry inh: -23.1%

What do the screens show for `Oc1ccc(F)c2cccnc12`?
FMDV antiviral: 0.0%; HCV inhibitor: inconclusive; HCMV inh: -28.3; MARV entry inh: inconclusive; LASV entry inh: 20.2%

How did Cc1cc(=O)c2cc(Br)ccc2n1CC(=O)NCc1ccccc1 do in these assays?
FMDV antiviral: 0.0%; HCV inhibitor: 12.6µM*; HCMV inh: 17.4

Results for O=C(Nc1cccc(F)c1)N1CCc2nc(NCc3cccc(Oc4ccccc4)c3)ncc2C1 ?
FMDV antiviral: inconclusive; HCMV inh: -77.8*

What do the screens show for `O=C(CN(CC(=O)NCc1ccccc1)CC(=O)NCc1ccccc1)NCc1ccccc1`?
HCMV inh: -3.2

What do the screens show for `CNCC(=O)N(CC(C)C)c1c(N)n(CC(C)C)c(=O)[nH]c1=O`?
FMDV antiviral: -7.2%; HCV inhibitor: 8.9%; HCMV inh: 32.2; MARV entry inh: 6.8%[46.1 µM]; LASV entry inh: 17.2%

What do the screens show for `C#CCOC(=O)c1ccccc1C(=O)n1nnc2ccccc21`?
FMDV antiviral: 22.4µM*; HCV inhibitor: 9.9%; HCMV inh: 39.4; MARV entry inh: 14.8%; LASV entry inh: 0.1%

Results for Fc1ccccc1SCc1nnc(-c2ccccc2Br)o1 ?
FMDV antiviral: -41.9%; HCV inhibitor: -26.8%; HCMV inh: -35.1; MARV entry inh: 5.01µM*; LASV entry inh: inconclusive

What do the screens show for `Cc1ccc(CNC(=O)CCS(=O)(=O)c2cc3c(cc2Cl)NC(=O)CO3)cc1`?
FMDV antiviral: -4.5%; HCV inhibitor: -7.4%; HCMV inh: -104.8*!; LASV entry inh: inconclusive

How did COc1cc2nc(N3CCCC(O)C3)c(CNCc3ccccc3C(F)(F)F)cc2c(OC)c1OC (stereo not drawn) do in these assays?
FMDV antiviral: -4.8%

How did COc1ccc(NC(=O)CN2CCCC2)cc1 do in these assays?
FMDV antiviral: 15.4%; HCV inhibitor: 3.2%; HCMV inh: -15.1; MARV entry inh: 1.3%; LASV entry inh: inconclusive

Results for CC(C)Oc1ccc(Nc2cc3c(cn2)cc(-c2cccc(C(F)(F)F)c2)n3C)cc1 ?
HCMV inh: -5.1

Results for CCOc1ccccc1NC(=O)NC(=O)N(C)S(=O)(=O)c1ccc(C)cc1 ?
FMDV antiviral: -8.2%; HCV inhibitor: -9.4%; HCMV inh: -5.0

Results for c1ccc(-c2nnc(N3CCN(c4ccccn4)CC3)c3ccccc23)cc1 ?
FMDV antiviral: -17.8%; HCV inhibitor: 14.1µM*; HCMV inh: inconclusive; MARV entry inh: -51.6%; LASV entry inh: inconclusive

How did [N-]=[N+]=Nc1nc2c(N)ncnc2n1C1OC(CO)C(O)C1O (stereo not drawn) do in these assays?
FMDV antiviral: -28.8%

How did C=C[C@@]1(C)CC[C@H](O)[C@H]2C(=O)CCC[C@H]21 do in these assays?
MARV entry inh: -27.8%[14.2 µM]

How did CCOC(=O)c1ccccc1NC(=O)c1c(F)c(F)c(F)c(F)c1F do in these assays?
FMDV antiviral: -24.6%; HCV inhibitor: 10µM*; HCMV inh: -4.7; MARV entry inh: inconclusive; LASV entry inh: -12.1%

Results for c1ccc(N2CCN(c3nc4cc5c(cc4s3)OCO5)CC2)cc1 ?
FMDV antiviral: 7.0%; HCV inhibitor: -26.0%; HCMV inh: -19.7; MARV entry inh: -21.5%; LASV entry inh: 4.5%

Results for COc1ccc(CNc2nc(-c3ccccc3OC)nc3ccccc23)c(OC)c1 ?
FMDV antiviral: -18.3%

Results for CC(C)(C)c1ccc(C(=O)Nc2nnc3n2CCS3)cc1 ?
FMDV antiviral: 16.0%; HCMV inh: -84.2*; LASV entry inh: inconclusive

How did COC(=O)C(NC(=O)c1ccc(F)cc1)(Nc1ncc(S(=O)(=O)c2ccc([N+](=O)[O-])cc2)s1)C(F)(F)F (stereo not drawn) do in these assays?
FMDV antiviral: 12.6µM*; HCV inhibitor: inconclusive; HCMV inh: -1.1; MARV entry inh: inconclusive; LASV entry inh: inconclusive

How did Cc1ccc(C(=O)N/N=C\c2ccc(-c3ccc([N+](=O)[O-])cc3)o2)cn1 do in these assays?
FMDV antiviral: -3.0%; HCV inhibitor: -14.5%; HCMV inh: 16.7; MARV entry inh: -2.3%[46.1 µM]; LASV entry inh: -15.3%[46.1 µM]
